104 compounds from PubChem BioAssay AID504339 (National Center for Advancing Translational Sciences (NCATS), 2011) can be followed below.

Screen size: about 390,000 compounds; about 17,000 (4.4%) were called active. Where a call stands in place of a potency, no number is given. Another 8% or so got no clear call; they are omitted. This is one part of a sample in which actives are shown more often than they occur. Calls come from the whole dose curve; as a rule, active = well fitted inhibition curve with a large enough effect; inconclusive = small, poorly fitted or top-dose-only effect; inactive = no such curve, though single readings can be large or run the other way.
Potency is the fitted concentration of half-maximal effect.

Lysine-specific demethylase 4A (Homo sapiens), sequence (O75164 whole entry, looked up, the tested form may be a part): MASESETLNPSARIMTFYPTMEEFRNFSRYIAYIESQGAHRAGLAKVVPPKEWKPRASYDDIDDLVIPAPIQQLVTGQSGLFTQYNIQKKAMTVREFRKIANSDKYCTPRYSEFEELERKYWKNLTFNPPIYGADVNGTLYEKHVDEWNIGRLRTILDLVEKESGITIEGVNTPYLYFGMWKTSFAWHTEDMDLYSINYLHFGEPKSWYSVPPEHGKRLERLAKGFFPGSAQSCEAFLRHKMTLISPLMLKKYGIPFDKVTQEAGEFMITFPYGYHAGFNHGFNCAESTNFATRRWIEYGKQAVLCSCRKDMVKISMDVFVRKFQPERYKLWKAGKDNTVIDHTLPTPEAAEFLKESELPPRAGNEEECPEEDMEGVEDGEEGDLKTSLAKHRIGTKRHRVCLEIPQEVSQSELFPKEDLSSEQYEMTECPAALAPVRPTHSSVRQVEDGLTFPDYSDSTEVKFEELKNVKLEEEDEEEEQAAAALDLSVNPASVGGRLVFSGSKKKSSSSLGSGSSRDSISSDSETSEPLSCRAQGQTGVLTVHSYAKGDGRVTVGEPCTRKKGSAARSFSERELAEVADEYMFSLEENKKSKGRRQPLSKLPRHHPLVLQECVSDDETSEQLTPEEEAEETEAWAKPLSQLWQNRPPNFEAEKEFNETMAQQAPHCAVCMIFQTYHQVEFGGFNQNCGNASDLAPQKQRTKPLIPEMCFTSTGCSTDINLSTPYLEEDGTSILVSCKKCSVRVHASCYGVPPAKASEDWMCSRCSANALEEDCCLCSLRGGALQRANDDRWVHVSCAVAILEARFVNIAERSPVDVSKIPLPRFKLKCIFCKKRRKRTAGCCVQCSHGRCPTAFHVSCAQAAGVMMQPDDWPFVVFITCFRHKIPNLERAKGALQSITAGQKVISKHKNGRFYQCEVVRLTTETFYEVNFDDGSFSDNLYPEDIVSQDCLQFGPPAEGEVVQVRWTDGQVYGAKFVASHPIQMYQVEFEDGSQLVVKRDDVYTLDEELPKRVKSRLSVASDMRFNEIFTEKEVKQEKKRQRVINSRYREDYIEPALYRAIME

This test addresses Lysine-specific demethylase 4A (Homo sapiens) (UniProt O75164). The experiment in a line: qHTS Assay for Inhibitors of JMJD2A-Tudor Domain. Note: nearly all actives have a fitted effect of over 50% in size. The settings on record: AlphaScreen JMJD2A-Tudor / H3K4me3 peptide binding; series mostly up to 114 µM.
As to `CCCN(CCC)C(=O)C1CCCN(c2ncnc3c2nc2n3CCCCC2)C1` (centres undefined), the Potency entry was “inactive”. Take `O=C(COC(=O)C1CCCO1)Nc1nc(-c2ccc(F)cc2)cs1` (centres undefined): the Potency entry is “inactive”. Consider `COc1cc(C2c3c(oc4ccccc4c3=O)C(=O)N2c2nc(C)c(C)s2)ccc1O` (centres undefined), for which the Potency result was “inactive”. As to `O=c1cc(CO)oc(C(Nc2cccc(C(F)(F)F)c2)c2ccccn2)c1O` (centres undefined), the Potency was 56.2 µM (active). The entry for `O=c1c2cccnc2n(Cc2cccc(F)c2)c(=O)n1Cc1ccccc1Cl` is “inactive”; for `COc1cc(Cl)c(C)cc1Nc1nnc(-n2nc(C)cc2C)c2ccccc12` it is “inactive”; for `COc1cccc(CNC(=O)CN2C(=O)CCc3cc(S(=O)(=O)N4CCOCC4)ccc32)c1` it is “inactive”. For `CCOC(=O)c1c(C)[nH]c(C)c1S(=O)(=O)NCC(=O)NCc1cccc(C)c1`, the Potency entry was “inactive”. For the compound `CC(=O)c1ccc(NC(=O)C2CC(=O)Nc3nc4ccccc4n32)cc1` (centres undefined), the Potency entry was “inactive”. Consider `O=C(NC1CC(=O)N(c2ccccc2)C1)c1ccco1` (centres undefined), for which the Potency result is “inactive”. `Cc1c(Cl)cccc1NC(=O)Cn1cc(C(=O)c2cccs2)c2ccccc21`: the Potency entry is “inactive”.

Consider `CSc1n[nH]c(=S)n1N`, for which the Potency is 17.8 µM (active). As for `O=C(CN1CCCCCC1)Nc1ccc(Cl)cc1F`, the Potency entry was “inactive”.

Regarding `CCc1ccc(NC2Nc3cc(C)nn3S2)cc1` (centres undefined), the Potency is 22.4 µM (active). Consider `CCN(CCCNC(=O)c1cc2c(=O)n(CC)c3ccccc3c2s1)Cc1ccccc1`, for which the Potency result is “inactive”. In the case of `COc1ccc(-c2cn3c(n2)sc2cc(C(=O)Nc4ccc(F)cc4)ccc23)cc1`, the Potency entry was “inactive”.

On to `Cn1c(=O)c2c(nc(Oc3ccc(C#N)cc3)n2Cc2ccc(Cl)cc2Cl)n(C)c1=O`, for which the Potency entry is “inactive”. For the compound `CC(=O)c1c(C)[nH]c(=S)c(C#N)c1-c1ccc(F)cc1`, the Potency is 5.62 µM (active). Turning to `COc1cc(CN(C(=O)c2ccccc2Br)c2ccccn2)cc(OC)c1OC`, the Potency entry was “inactive”.

As for `CN1/C(=c2/s/c(=C3/C(=O)N(c4ccccc4)NC3=Nc3ccccc3)n(C)c2=O)C(C)(C)c2ccccc21`, the Potency was 28.2 µM (active).

On to `O=C(N/N=C\c1cccc(Br)c1)c1ccccc1-n1cccc1`, for which the Potency entry is “inactive”. With `COc1cc2ccccc2cc1C(=O)Nc1cccc(-c2nc3ccccc3o2)c1`, the Potency entry is “inactive”.

In the case of `COc1ccc(Cl)cc1NC(=O)C(C)Sc1nc2c(c(=O)[nH]1)CCCC2` (centres undefined), the Potency result was “inactive”. Under `CCN(CC)/[N+]([O-])=N/Oc1cc(O/[N+]([O-])=N/N2CCCC2CO)c([N+](=O)[O-])cc1[N+](=O)[O-]` (centres undefined) stands 20 µM (active); under `COc1ccc(C)cc1NC(=O)CCc1c(C)nn(-c2ccc(N3CCOCC3)nn2)c1C`, “inactive”. On to `COc1cc(-c2cc3n(C)c(C)c(CCC(=O)Nc4ccc(F)cc4)c(=O)n3n2)cc(OC)c1OC`, for which the Potency entry is “inactive”.

Take `CCc1nc2onc(C)c2c(=O)n1CC(=O)O`: the Potency entry was “inactive”. Take `CCN1/C(=C\c2ccc3ccccc3[n+]2CC)Sc2cc(C)ccc21`: the Potency was 20 µM (active). As to `Cc1cc(C)nc(N/N=C/c2c(CO)cnc(C)c2O)n1`, the Potency is 89.1 µM (active). As for `COc1ccc([C@H]2CC(=O)C=C(c3ccc(CO)cc3)C2)cc1`, the Potency is 28.2 µM (active). In the case of `COc1ccc(CCNC(=O)c2cc3cccc4c3n2CC(C)S4)c(OC)c1OC` (centres undefined), the Potency entry is “inactive”.

On to `Cc1ccc(NC(=O)Cc2ccc(NC(=O)N3CCCCc4ccccc43)cc2)cc1`, for which the Potency result was “inactive”. `O=C(NCc1ccc(Cl)cc1)c1ccc2c(c1)nnn2C1CCCC1`: the Potency entry was “inactive”. In the case of `Cc1cc(F)ccc1S(=O)(=O)N1CCCOC1CNC(=O)C(=O)NCCC1=CCCCC1` (centres undefined), the Potency result is “inactive”.

Regarding `Cc1ccc(S(=O)(=O)N2CCC(N3CCCCCC3)CC2)cc1`, the Potency is 0.891 µM (active). Regarding `Oc1c(CN2CCN(c3ccc(F)cc3)CC2)cc(Cl)c2cccnc12`, the Potency was 25.1 µM (active). As to `CCCNC(=O)C1CCN(c2nc3ccc(C)cc3[nH]2)CC1`, the Potency entry is “inactive”. As to `CSc1nc(-c2ccccc2Cl)nc2c1Cc1c(CO)cnc(C)c1O2`, the Potency result was “inactive”. On to `COc1cc(/C=C/C(=O)N2c3ccccc3Sc3ccc(C(F)(F)F)cc32)cc(OC)c1OC`, for which the Potency result was “inactive”. Under `N#C/C(=C/c1ccc(N2CCOCC2)o1)C(=O)N1CCOCC1` stands “inactive”; under `Cc1ccc(C)c(Nc2nnc(-c3ccc(C)c(S(=O)(=O)N4CCCCC4)c3)c3ccccc23)c1`, “inactive”. For `CCOC(=O)N1CCC(NC(=O)c2cnn(-c3cccc(C)c3)c2C2CCN(C(=O)OC(C)(C)C)CC2)CC1`, the Potency entry was “inactive”. Regarding `Cc1nn2c(=O)cc(COC(=O)c3cccc(NC(=O)COc4ccccc4Cl)c3)nc2s1`, the Potency result is “inactive”.

For the compound `CCCN1CCN(CCCNC(=O)c2ccc3nc(Cc4ccccc4)oc3c2)CC1`, the Potency result was “inactive”.

Turning to `CCc1cccc(C)c1Nc1c(-c2ccc(N(C)C)cc2)nc2ncccn12`, the Potency is 35.5 µM (active).

For the compound `CCn1cc(C(=O)N2CCN(c3cc(C)ccc3C)CC2)c(=O)c2cc(S(=O)(=O)N(C)C3CCCCC3)ccc21`, the Potency result is “inactive”. `Cc1ccccc1Cn1nc(C)c(NC(=O)c2cc(-c3ccc(F)cc3)on2)c1C`: the Potency result was “inactive”. For `CCOC(=O)Cc1csc(NC(=O)CSc2ccc(Br)cc2)n1`, the Potency entry was “inactive”. Take `CCOC(=O)c1ccc(CN(Cc2ccccc2)S(=O)(=O)c2ccc(Cl)cc2)cc1`: the Potency entry is “inactive”. On to `CC1=C(c2ccc(F)cc2)S(=O)(=O)N=C1N1CCC(C(=O)NCCc2ccccc2C)CC1`, for which the Potency entry was “inactive”. With `C=CCn1c(=S)[nH]c2scc(-c3ccco3)c2c1=O`, the Potency is 28.2 µM (active). With `Cc1ccc(C2C=C(c3ccc(Cl)cc3)Nc3nc(NC(=O)CCC(=O)O)nn32)cc1` (centres undefined), the Potency was 79.4 µM (active).

Regarding `O=C(NC1(C(F)(F)F)N=C(c2ccccc2)N(C2CCCCC2)C1=O)c1ccccc1F` (centres undefined), the Potency entry is “inactive”.

In the case of `CCc1nc2ccc(C(=O)N3CCN(c4cc(Cl)ccc4C)CC3)cc2nc1CC`, the Potency entry was “inactive”. With `CN(C)/C=C1/Nc2ccccc2C1=O`, the Potency was 50.1 µM (active). With `CC(=O)Nc1ccc(S(=O)(=O)N2CCN(C3CCCCCCC3)CC2)cc1`, the Potency result is “inactive”. As to `Cn1c(=O)sc2cc(NS(=O)(=O)c3ccc(C(C)(C)C)cc3)ccc21`, the Potency result is “inactive”.

Turning to `CCOC(=O)C1=C(CN2CCc3ccccc32)NC(=O)NC1c1cc(C)ccc1C` (centres undefined), the Potency result is “inactive”. Regarding `CCOC(=O)NN1C(=O)c2ccccc2NC1c1cccc(O)c1` (centres undefined), the Potency result is “inactive”. Take `Cc1ccc(OCC(=O)OCc2cc(=O)n3nc(C4CC4)sc3n2)cc1C`: the Potency entry is “inactive”.

As for `COc1ccc(OC)c(-n2c(-c3ccn[nH]3)n[nH]c2=S)c1`, the Potency was 50.1 µM (active). On to `COc1ccc(CCOC2OC(CO)C(OC(=O)/C=C/c3ccc(O)c(OC)c3)C(O[C@H]3O[C@@H](C)[C@H](O)[C@@H](O)[C@H]3O)C2O)cc1O` (some centres undefined), for which the Potency result is “inactive”.

As to `C/C(=N\NC(=O)Cc1ccc(Cl)cc1)c1ccccn1`, the Potency was 56.2 µM (active). As to `COc1ccc(NC(=O)C(=O)NCc2ccco2)cc1`, the Potency entry is “inactive”. In the case of `C[C@H](NC(=O)c1nc[nH]c1C(=O)NCC(=O)OC(C)(C)C)c1ccccc1`, the Potency result is “inactive”.

For the compound `CC1CCCN(c2csc3ccc(F)cc3c2=O)C1` (centres undefined), the Potency result is “inactive”. As to `CN(C)CCCn1c(=O)n(Cc2ccccc2)c(=O)c2c3c(sc21)CCCCC3`, the Potency result was “inactive”. As for `CN(C(=O)CN(CCO)CC(=O)N(C)C(C)(C)Cc1ccccc1)C(C)(C)Cc1ccccc1`, the Potency result is “inactive”.

As for `COc1ccc2oc(=O)cc(CN3CCOCC3)c2c1`, the Potency result was “inactive”. Regarding `CCOC(=O)c1c(C)n(S(=O)(=O)c2ccc(C)cc2C)c2ccc(NS(=O)(=O)c3ccc(C)cc3C)cc12`, the Potency result was “inactive”. On to `COc1ccc2ncc3c(-c4ccc(C)c(C)c4)nn(CC(=O)NC4CCCC4)c3c2c1`, for which the Potency entry is “inactive”. Under `C#CCNc1ccc(C(=O)OCC)cc1` stands “inactive”; under `CCc1ccccc1N1C(=O)CN(S(=O)(=O)CC)CC1(C)C(=O)NC1CCCCC1` (centres undefined), “inactive”. For `Cc1ccc2c(c1)N(C(=O)Nc1ccc(Br)cc1F)CCO2`, the Potency result is “inactive”. The entry for `CCOC(=O)c1ccc(-c2ccc(/C=C(\C#N)C(=O)Nc3ccc(C)cc3)o2)cc1` is “inactive”. With `CCOc1ccc(CNCc2c(C(=O)O)c(C)n(Cc3cccc(OC)c3)c2C)cc1OC`, the Potency result was “inactive”.

As to `CCOc1ccc(N2C(=O)/C(=C/c3ccc(C)o3)N(C)C2=S)cc1`, the Potency was 35.5 µM (active).

For the compound `O=C(Nc1ccc2nc(SCCOc3ccccc3)sc2c1)c1ccco1`, the Potency entry was “inactive”. Regarding `CC1(C)NC(=O)N(CCOc2cccc(Oc3ccccc3)c2)C1=O`, the Potency entry is “inactive”. Under `COc1cc(Cl)c(S(=O)(=O)N2CCN(Cc3ccc4c(c3)OCO4)CC2)cc1Cl` stands “inactive”. For `COc1cc(NC(=O)COC(=O)c2ccc([N+](=O)[O-])s2)cc(OC)c1OC`, the Potency entry was “inactive”. Turning to `CCOc1ncccc1C(=O)NNC(=O)c1cccc(S(=O)(=O)Nc2ccccc2OC)c1`, the Potency result was “inactive”. For the compound `Nc1ccccc1SC(C[N+](=O)[O-])c1ccccc1` (centres undefined), the Potency is 6.31 µM (active). Regarding `Cc1ccc(OCC(=O)OCc2cc(=O)n3nc(C4CC4)sc3n2)cc1`, the Potency result was “inactive”.

Take `COc1ccc(/C=C2\CCc3ccccc3C2=O)c(OC)c1OC`: the Potency entry is “inactive”.

Turning to `O=C(NCc1ccccc1)c1cc(-c2cccc(Cl)c2)on1`, the Potency result was “inactive”. As to `CCn1cc(NC(=O)Nc2ccc(OC)c(OC)c2)c(C(N)=O)n1`, the Potency result is “inactive”. For the compound `CC(=O)c1cccc(NC(=O)CSc2nc3c(c(=O)[nH]2)CCC3)c1`, the Potency result was “inactive”. On to `CC(=O)Nc1cc(C(=O)NCc2ccc(F)cc2Cl)ccc1Sc1ccc(Cl)cc1`, for which the Potency entry is “inactive”. The entry for `Cc1ccc(C(=O)Nc2ccc(OCc3cc(=O)n4c5c(sc4n3)CCCC5)cc2)cc1` is “inactive”. The entry for `Cc1ccc(Cc2nc3ccccc3nc2SCC(=O)Nc2cccc(C(F)(F)F)c2)cc1` is “inactive”; for `Cn1c(SCc2c(F)cccc2Cl)nnc1-c1cnccn1` it is 79.4 µM (active); for `COc1ccc(Cn2c(C(=O)O)c(CNCCc3cccs3)c3ccc(OC)cc32)cc1` it is “inactive”. With `COc1ccccc1N1CCN(C(CNC(=O)C(=O)NCc2ccc(C)cc2)c2cccnc2)CC1` (centres undefined), the Potency result is “inactive”. Turning to `O=C1OC(C(=O)Nc2cccc(Br)c2)Cc2ccccc21` (centres undefined), the Potency entry is “inactive”. With `O=c1cc(COc2cccc(C(F)(F)F)c2)nc2sc3c(n12)CCCC3`, the Potency entry was “inactive”.

With `Cc1ccc(Cl)cc1N1CCN(C(=O)CN2C(=O)COc3ccc(S(=O)(=O)N4CCOCC4)cc32)CC1`, the Potency entry was “inactive”. For the compound `COc1cccc(C(=O)NCc2ccc3c(c2)CCN3C(=O)c2ccncc2)c1`, the Potency result is “inactive”. Turning to `COc1ccc(Cl)cc1NC(=O)CCC(=O)c1ccc(C)cc1`, the Potency result was “inactive”. On to `CCCCc1nnc(NC(=O)CSc2nc(C)cc(=O)[nH]2)s1`, for which the Potency entry is “inactive”. Turning to `N#Cc1c(N)sc2c1CCN(C(=O)OCc1ccccc1)C2`, the Potency is 56.2 µM (active).

As to `COc1ccc(CCN2C(=O)N(c3cccc(OC)c3)C(=O)C2CC(=O)Nc2ccccc2)cc1` (centres undefined), the Potency entry is “inactive”. For the compound `Cc1ccc(-c2nnc(SCC(=O)NCc3ccccc3)nc2-c2ccc(C)cc2)cc1`, the Potency result is “inactive”. As to `NS(=O)(=O)c1ccc(NC(=O)C(=O)Nc2ccc3nc4n(c(=O)c3c2)CCCCC4)cc1`, the Potency result was “inactive”.
